Compound activity: PubChem BioAssay, National Center for Advancing Translational Sciences (NCATS)
Most compounds without a hit are left out; they make up all but 11% or so of the library.
HPGD block: qHTS Assay for Inhibitors of HPGD (15-Hydroxyprostaglandin Dehydrogenase); 15-hydroxyprostaglandin dehydrogenase [NAD(+)] (Homo sapiens), P15428; purified HPGD, NADH fluorescence kinetic, PGE2 substrate; Potency, µM, for the others: at the top dose activity change, negative = inhibition, most hits filed as inhibitors; actives 4.3% (n = 150,000); note: potency is the fitted concentration of half-maximal effect
Target sequence (P15428 whole entry, looked up): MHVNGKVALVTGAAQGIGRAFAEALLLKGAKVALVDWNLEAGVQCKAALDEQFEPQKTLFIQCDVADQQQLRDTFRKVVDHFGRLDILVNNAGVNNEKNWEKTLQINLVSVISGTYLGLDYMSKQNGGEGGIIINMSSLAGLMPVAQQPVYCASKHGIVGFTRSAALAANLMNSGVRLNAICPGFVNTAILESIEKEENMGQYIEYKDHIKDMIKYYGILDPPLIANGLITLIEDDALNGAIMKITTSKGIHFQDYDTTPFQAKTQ
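NADH formation kinetics: reaction with 30 uM PGE2 and 1 mM NAD+ (final), 20 nM enzyme, Tris-HCl pH 8 with Tween 20, after 15 min compound preincubation at room temperature. Fluorescence change, last versus first of five reads.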
PNC assembly inh: High Content Assay for Compounds that inhibit the Assembly of the Perinucleolar Compartment; PC3M PTB-GFP, PNC prevalence imaging, 16 h; stronger effect = lower value; activity change (PNC), negative = inhibition, % at 10 µM; actives 3.1% (n = 140,000); AID 2417, 2010;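 active = readout at or below -70, meaning at least 70% loss of cells showing the perinucleolar compartment, a nuclear body marking cancer cells; inconclusive = readout between -30 and a set limit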;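 note: plate controls were DMSO wells for no effect and camptothecin positive control wells for full effect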
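Read-out is percentage of cells bearing a perinucleolar compartment, from automated 20x imaging of fixed, Hoechst-stained PC3M PTB-GFP cells. Cells were seeded 4 h, then exposed 16 h to compound (23 nl of library stock) in duplicate plates.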
ALDH1A1 inh: qHTS Assay for Inhibitors of Aldehyde Dehydrogenase 1 (ALDH1A1); actives 7.3% (n = 220,000); Potency, µM (titrated, usually from 75.3 µM), without a hit: at the top dose activity, negative = inhibition, hits mostly inhibitors; Aldehyde dehydrogenase 1A1 (Homo sapiens), P00352; Purified ALDH1A1, NADH fluorescence, propionaldehyde substrate;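 note: potency is the fitted concentration of half-maximal effect; plate controls were no enzyme wells and a reference inhibitor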
* = called active by the depositor; ? = inconclusive; · = no result given; [ ] = another dose, or the depositor's remark. Unless noted, calls come from the whole dose curve; as a rule, active = well fitted inhibition curve with a large enough effect (not every such curve was filed as active); inconclusive = small, poorly fitted or top-dose-only effect, or another doubt; inactive = no such curve, though single readings can be large or run the other way. Unless noted, % is set by controls: 0 for no effect and ±100 for the full control effect.

SMILES	HPGD block	PNC assembly inh	ALDH1A1 inh
Cc1c(Cl)cccc1NC(=S)NNc1ncc(C(F)(F)F)cc1Cl	-11%	-5	14µM*
Cn1nc(C(=O)Nc2c(-c3ccccc3)nc3sccn23)c2ccccc2c1=O	-25%	?	-1%
O=C(NCc1ccc(F)cc1)C(=O)NCC1OCCN1S(=O)(=O)c1cccs1 (stereo not drawn)	-5%	58	-10%
CC(C)(C)OC(=O)NC(CO)c1cn([C@@H](Cc2cc3ccccc3[nH]2)C(=O)N2CCN(C(=O)OC(C)(C)C)CC2)nn1 (stereo partly drawn)	·	·	3%
COc1ccc(CN2CCN(S(=O)(=O)c3ccc(C)cc3)CC2)cc1Br	-7%	?	20µM*
COC(=O)c1ccc(CN2CCN(Cc3ccc(F)cc3)C(CCO)C2)cc1 (stereo not drawn)	·	·	17%
COc1ccc(C(=O)OCCN2CCCCC2)cc1	·	·	4%
O=C(COC(=O)CCc1ccccc1)NC12CC3CC(CC(C3)C1)C2	·	·	-9%
Cc1ccnc(SCc2cc(=O)c(OC(=O)c3ccc(S(=O)(=O)N(C)C)cc3)co2)n1	-6%	-109*	1%
C#CC(N)CCC(=O)O (stereo not drawn)	-7%	·	12%
Cc1c(-n2c(-c3ccccc3)nc3ccccc3c2=O)c(=O)n(-c2ccccc2)n1C	·	·	1%
O=S(=O)(c1ccccc1)N1C2CCC1CC(O)(c1cccnc1)C2 (stereo not drawn)	-14%	15	13µM*
CCC(C)[C@H](NC(=O)Nc1ccc(C(C)=O)cc1)C(=O)OC (stereo partly drawn)	-9%	-82*	0%
CCCOc1ccc2oc(=O)c3c(c2c1)CCCN3C(=O)CN1CCN(c2ncccn2)CC1	·	?	2.8µM*
CCOC(=O)c1cc(-c2cccc([N+](=O)[O-])c2)on1	·	·	-3%
COc1ccc(C(=O)N2CCN(c3ccc([N+](=O)[O-])c(NCCc4ccc(OC)c(OC)c4)c3)CC2)cc1	-14%	?	?
CCOc1nc(-c2ccccc2O)nc2ccccc12	13µM*	?	2%
Cc1ccc2cc(COC(=O)c3ccco3)c(=O)[nH]c2c1	-20%	7	?
COC(=O)c1ccc(C(NC(=O)c2ccccc2)[C@]2(C)C[C@H]2C2CCCCC2)cc1 (stereo partly drawn)	-8%	·	1.3µM*
C=CCNc1nc(Cl)ncc1F	-3%	-119*	17%
Cc1oc(-c2ccc(Cl)cc2)cc1-c1nn2c(-c3ccoc3C)nnc2s1	25µM*	48	20µM*
Cc1ccc(CNC(=O)Cn2c(=O)oc3ccccc32)o1	-12%	27	-2%
COc1ccc(S(=O)(=O)Cc2ccc(C(=O)N3CCN(C(=O)c4ccco4)CC3)o2)cc1	-16%	15	6µM*
O=C(NC(=S)Nc1cccc(Cl)c1N1CCCCC1)c1ccco1	-11%	?	?
OC[C@@H]1O[C@@H](n2cnc3c(N[C@H]4CCC[C@@H]4O)ncnc32)[C@H](O)[C@H]1O	-1%	·	5%
SMILES	HPGD block	PNC assembly inh	ALDH1A1 inh
O=C1CC(c2ccco2)CC(O)=C1C=NCCN1CCN(C(=O)Nc2ccc(Cl)cc2)CC1 (stereo not drawn)	-4%	-99*	4%
CCCc1nnc(NC(=O)Cn2c(=O)oc3cc(Br)ccc32)s1	?	-10	?
CCCC(C)NC(=O)c1ccc(-c2ccccc2)cc1 (stereo not drawn)	·	·	10%
COC(=O)c1ccc(NC(=O)C23CCC(C)(C(=O)O2)C3(C)C)cc1 (stereo not drawn)	-8%	38	6%
CCOc1ccccc1/C=C(/NC(=O)c1ccccc1)C(=O)N(CC)CC	-2%	-10	2%
CC(Sc1nnc(NC2CCCCC2)s1)C(=O)Nc1ccc2c(c1)C(=O)c1ccccc1C2=O (stereo not drawn)	?	-27	25µM*
CC(C)(C)n1ncc2c(=O)n(CC(=O)Nc3ccc(Cl)cc3)cnc21	-9%	?	-6%
Cc1ccc(N2C(=O)SC(N(CC(=O)O)c3cccc(C)c3)C2=O)cc1 (stereo not drawn)	4%	15	?
CN(C)CCN1C(=O)C(=O)/C(=C(/O)c2ccc(OCc3ccccc3)cc2)C1c1ccncc1 (stereo not drawn)	-11%	-7	-2%
COC(=O)[C@@H](N)CSC/C=C(\C)CC/C=C(\C)CCC=C(C)C	-4%	·	-3%
CN(Cc1ccco1)c1nc(-c2ccccc2C(F)(F)F)nc2ccccc12	·	·	4%
CCOC(=O)c1c(CC(C)C)csc1NC(=O)CCl	-8%	24	8.9µM*
CC(=O)c1ccc(N2CCN(C(=S)Nc3ccccc3F)CC2)cc1	·	3	?
Cc1nc(SCC(=O)OCc2ccccc2)c2c(=O)n(C)c(=O)n(C)c2n1	-16%	7	-13%
Cc1ccc(C)c(C(=O)CC2(O)C(=O)N(C)c3ccccc32)c1 (stereo not drawn)	-12%	?	-6%
O=C1OCC2=C1C(c1ccccc1)CC(=O)N2c1ccc(F)cc1 (stereo not drawn)	·	·	5%
Cc1ccccc1-n1c(O)c(/C=C/C=Nc2ccccc2)c(=O)[nH]c1=O	-27%	?	-3%
COc1c(O)ccc2c1CN1CCc3cc4c(cc3[C@@H]1C2)OCO4	-12%	·	-1%[13.5 µM]
